# Assay results: PubChem BioAssay AID492963 (The Scripps Research Institute Molecular Screening Center, 2010)
# The whole screen tested about 1,100 compounds, of which about 420 (38%) were called active. A selection follows. A number with no mark means an inactive call. Cut-off read from the data, not from the text of the source: active = inhibition above about 29%; inactive = the rest.
# Biological target: Orexin/Hypocretin receptor type 1 (Homo sapiens) (UniProt O43613)
# Test: OX1R (HCRTR1) antagonists, confirmation, fluorescence, CHO/OX1R cells, Fluo-8 calcium, orexin A (AID 492963);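 note: 0% = agonist challenge alone and 100% = reference antagonist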
# Conditions: orexin A calcium Fluo-8 fluorescence, at 5 µM, hits give high values
# Orexin/Hypocretin receptor type 1 (Homo sapiens), sequence (O43613 whole entry, looked up): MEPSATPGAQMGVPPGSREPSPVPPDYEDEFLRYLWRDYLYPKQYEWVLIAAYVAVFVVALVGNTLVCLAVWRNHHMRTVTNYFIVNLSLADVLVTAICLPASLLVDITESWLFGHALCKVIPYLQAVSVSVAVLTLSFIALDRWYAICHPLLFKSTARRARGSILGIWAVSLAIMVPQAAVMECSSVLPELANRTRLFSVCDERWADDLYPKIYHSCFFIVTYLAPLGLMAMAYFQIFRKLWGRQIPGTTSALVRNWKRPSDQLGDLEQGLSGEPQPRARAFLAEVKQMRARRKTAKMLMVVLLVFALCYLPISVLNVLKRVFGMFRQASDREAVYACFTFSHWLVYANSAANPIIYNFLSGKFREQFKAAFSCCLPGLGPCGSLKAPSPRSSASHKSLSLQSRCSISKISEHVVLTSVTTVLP
row,Structure (SMILES),inhibition
1,COc1cccc(/C=N/NC(=O)c2[nH]nc3c2CCc2ccccc2-3)c1O,20.3%
2,COc1cc(CN2CC(C)CC(C)C2)cc([N+](=O)[O-])c1O (stereo not given),-4.4%
3,Cc1ccccc1S(=O)(=O)N1[C@@H](c2cccc(Cl)c2)C(C(=O)O)=CC[C@H]1c1ccc(Cl)cc1,43.3% (active)
4,O=C(NC(Cc1c[nH]c2ccccc12)C(=O)N/N=C/c1ccc(Br)cc1)c1cccs1 (stereo not given),55.8% (active)
5,COc1ccc2sc(-c3ccc(N(C)C)cc3)c(C#CCO)c2c1,25.9%
6,Cc1cc(C(=O)NC2CCCc3c2cnn3-c2cccc(C)c2C)c(C)o1 (stereo not given),27.6%
7,CC(=O)Nc1cccc(OCC(=O)/C=C2\N(C)c3ccccc3C2(C)C)c1,15.6%
8,CCOc1ccc(CCNC(=O)C(CC)n2nc(C)n3c(cc4sccc43)c2=O)cc1OCC (stereo not given),25.3%
9,COc1cccc(C(=O)NC(=O)Nc2nc(C)cc(C(F)(F)F)n2)c1,35% (active)
10,Cc1cccc(NS(=O)(=O)c2cccc(C(=O)NNC(=O)c3ccccc3O)c2)c1,14.2%
11,Cc1cccc(NC(=O)Nc2cccc(Oc3c(F)c(F)c(F)c(F)c3F)c2)c1,12.1%
12,c1coc(CNc2ncnc3ccccc23)c1,24.7%
13,O=C(Nc1cccc(NC(=O)N2CCN(c3ccccc3)CC2)c1)N1CCN(c2ccccc2)CC1,37.3% (active)
14,Cc1ccc2c(C)c(C(=O)N(C)CCC3CCCCO3)oc2c1C (stereo not given),-17.4%
15,C=CCn1c(SCC(=O)Nc2nc3ccccc3s2)nnc1-c1ccccc1O,48% (active)
16,N#CC(=C1SC=CS1)c1nc(-c2ccccc2)cs1,87.3% (active)
17,COCc1c(C(=O)OCC(=O)Nc2ccc(OC(F)F)cc2)oc2ccccc12,26.3%
18,CCOc1cc(/C=C(\C#N)c2nc(-c3cccs3)c(NC(C)=O)s2)ccc1O,18%
19,CCOC(=O)N1CCN(C(=O)c2ccc(S(=O)(=O)Nc3cccc(C(F)(F)F)c3)cc2)CC1,15.2%
20,Nc1nc(COC(=O)CCC(=O)c2ccc(Cl)cc2)nc(Nc2ccccc2)n1,19.1%
21,CCCCCCCC(=O)NC(Nc1ccccc1OC)C(Cl)(Cl)Cl (stereo not given),-23.5%
22,N/C(=N\OC(=O)Nc1ccc(Cl)c(Cl)c1)c1ncc(C(F)(F)F)cc1Cl,29% (active)

row,Structure (SMILES),inhibition
1,CCCCC(=O)NNC(=S)NC(=O)C(c1ccccc1)c1ccccc1,58.6% (active)
2,COc1ccccc1CNC(=O)C1CCCN(S(=O)(=O)c2cccc3cccnc23)C1 (stereo not given),-1.33%
3,CC(C)(C)NC(=O)CN(C(=O)c1csnn1)c1ccccc1-c1ccccc1,18.8%
4,O=C(CCCN1CCc2[nH]c3ccc(F)cc3c2C1)c1ccc(F)cc1,26.4%
5,COc1cc2ccccc2cc1C(=O)Nc1ccc(N2CCOCC2)cc1,-1.28%
6,Cc1ccc(S(=O)(=O)N2CCN(c3ncnc4ccccc34)CC2)cc1,15%
7,CCn1c(SCC(=O)c2ccc3ccccc3c2)nnc1-c1cccs1,29.5% (active)
8,NC(=O)C1=C[C@@H](c2ccc3c(c2)OCO3)C[C@@H](OCCCCO)O1,1.6%
9,COC(=O)c1sccc1NC(=O)CSc1ccccc1NS(=O)(=O)c1cc(Cl)ccc1Cl,21.5%
10,O=C(OC1CCOC1=O)c1ccc(-c2nc3ccccc3s2)s1 (stereo not given),43.4% (active)
11,CCOC(=O)c1c(-c2ccc(C)cc2C)csc1NC(=O)CSc1nnnn1C,-17.1%
12,Cc1cc(N2CCCC2=O)cc(C)c1S(N)(=O)=O,1.01%
13,S=C(NCc1ccc(Cl)cc1)NC12CC3CC(CC(C3)C1)C2,10.8%
14,CC1(C)C2CC=C(/C=N/NC(=O)C3CC3)C1C2 (stereo not given),-24.5%
15,Cn1c(N)c(C(=O)COC(=O)c2ccc3ccccc3c2)c(=O)n(C)c1=O,30.5% (active)
16,O=C1c2ccccc2S(=O)(=O)N1CC(O)Cn1c2ccccc2c2ccccc21 (stereo not given),29.4% (active)
17,CC(Oc1ccc2ccccc2c1)C(=O)NNC(=S)NC(=O)c1ccco1 (stereo not given),5.25%
18,COc1ccc(/C=C/C(=O)c2ccc(NS(=O)(=O)c3ccc(C)cc3)cc2)cc1O,42.2% (active)
19,Cc1cc(-c2ccc(C)c(S(=O)(=O)NC(C)Cc3ccco3)c2)on1 (stereo not given),0.43%
20,O=C(Cn1[nH]c(=O)c2ccccc2c1=O)Nc1cccc(-c2nnc3n2CCCCC3)c1,24.9%
21,CCOc1ccc(/C=C/C(=O)OCC(=O)c2ccccc2OC)cc1OC,36.1% (active)
22,CC1CCCN(CC(O)COCc2ccccc2)C1 (stereo not given),5.05%

row,Structure (SMILES),inhibition
1,Cc1cc(C)cc(NC(=O)C2CCCN2S(=O)(=O)c2cccc3cccnc23)c1 (stereo not given),62.9% (active)
2,C/C(N)=C(/C#N)C(=O)COC(=O)c1cc(-c2ccc(C)cc2)nc2ccccc12,-4.02%
3,O=C(Nc1cccc2cccnc12)c1cccc(N2C(=O)CCC2=O)c1,33.2% (active)
4,CN(c1ccccc1)S(=O)(=O)c1cccc(NC(=O)Cc2ccc(Cl)cc2)c1,26%
5,N#Cc1nc(-c2cccc3ccccc23)oc1N,40.6% (active)
6,CCOC(=O)N1CCN(c2cc(C)c([N+](=O)[O-])cc2F)CC1,17.3%
7,O=C1C=C(c2ccc(Cl)cc2)C(=O)N1Nc1ccccc1,57% (active)
8,O=C(N/N=C/c1c(Cl)[nH]c2ccccc12)c1sc2ccccc2c1Cl,79% (active)
9,S=c1[nH]nc(-c2cc(-c3ccccc3)n[nH]2)n1/N=C/c1c2ccccc2cc2ccccc12,38.1% (active)
10,Cc1ccc(NC(=O)COc2ccc(-n3ccnc3)cc2)cc1Cl,22.1%
11,N#C/C(=C/c1ccc(N2CCCCC2)o1)C(=O)NCCc1c[nH]c2ccccc12,48.7% (active)
12,COc1ccc2[nH]cc(/C=C(/C#N)S(=O)(=O)c3ccccc3)c2c1,8.34%
13,O=C(N/N=C/c1sc(N2CCCCC2)nc1-c1cccs1)c1cccnc1,48.1% (active)
14,COc1ccc(N2CC(C(=O)NCCN3C(=O)S/C(=C\c4cccnc4)C3=O)CC2=O)c(OC)c1 (stereo not given),26.6%
15,CCC(=O)N(C)C(c1ccccc1Cl)c1nnnn1-c1c(C)cccc1C (stereo not given),21.7%
16,CCc1ccccc1OCC(=O)Nc1ccc(C)c(S(=O)(=O)N2CCCCCC2)c1,5.4%
17,COc1cccc(/C=N/Nc2cc(C)nc(-c3ccccc3O)n2)c1O,69.7% (active)
18,CCCN(CC(=O)Nc1ccccc1OC)C(=O)CCC(=O)c1ccc(F)cc1,1.45%
19,CCOC(=O)c1cccc(NC(=O)CN(c2ccc(C)cc2)S(=O)(=O)c2c(C)noc2C)c1,5.21%
20,CCCc1nc2c(c(=O)c3ccccc3n2C)c(=O)n1C1CCCCCC1,9.14%
21,N#C/C(=C1\CCCN1)c1nc(-c2ccccc2)cs1,40% (active)
